Rev-erbA mod = Rev-erb alpha (human) modulation; 0.79% of 370,000 active; Rev-erbα–FITC-DNA binding, fluorescence polarization, 90 min; activity, % at 10 µM;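 active means activity above about 14%, limit read from the data; passing the limit was not always enough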;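 further: 0% = DMSO wells with 35 nM protein and 100% = DMSO wells with 750 nM protein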
Target sequence (P20393 whole entry, looked up): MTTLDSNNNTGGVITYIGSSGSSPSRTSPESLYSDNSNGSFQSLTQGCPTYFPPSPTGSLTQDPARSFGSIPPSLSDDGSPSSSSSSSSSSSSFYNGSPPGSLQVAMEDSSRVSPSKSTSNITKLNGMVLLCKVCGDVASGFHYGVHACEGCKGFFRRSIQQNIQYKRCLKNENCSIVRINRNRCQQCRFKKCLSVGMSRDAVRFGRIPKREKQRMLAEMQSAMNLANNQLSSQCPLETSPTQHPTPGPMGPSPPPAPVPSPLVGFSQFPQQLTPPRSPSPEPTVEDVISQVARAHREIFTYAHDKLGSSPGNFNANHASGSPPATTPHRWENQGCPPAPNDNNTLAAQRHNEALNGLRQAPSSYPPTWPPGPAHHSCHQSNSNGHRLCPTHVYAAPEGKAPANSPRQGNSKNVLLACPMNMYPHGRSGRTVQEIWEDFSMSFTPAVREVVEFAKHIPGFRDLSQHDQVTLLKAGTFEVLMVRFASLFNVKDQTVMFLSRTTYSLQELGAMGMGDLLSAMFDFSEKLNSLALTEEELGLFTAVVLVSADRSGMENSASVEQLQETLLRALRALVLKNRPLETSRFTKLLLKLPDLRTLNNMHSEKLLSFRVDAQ
SKN-1 inh = C. elegans SKN-1 inhibition; C. elegans VP596 Pgst-4::GFP/RFP ratio, acrylamide-induced, 24 h; inhibition, % at 21.8 µM; 0.49% of 360,000 active;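 active means interference check ratio from 0.5 to 1.5 plus GFP to RFP signal ratio inhibition reaching or exceeding a fixed threshold, cut at about 30% in these data, passing the limit was not always enough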
RAM network inh = inhibitors of the yeast RAM network; S. cerevisiae dse1pr::URA3 reporter, 5-FOA growth OD615, 2 d; analog-sensitive cbk1-as2 kinase mutant strain; AID 868; 1.8% of 190,000 active; inhibition, % at 50 µM;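 active means inhibition above a set limit, 3 SD over mean compound inhibition, cut at about 8.4% in these data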;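 further: 0% = DMSO-only wells with no growth and 100% = 10 µM 1-NA-PP1 full growth; inhibition rescues growth on 5-FOA so higher OD means more RAM inhibition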
EP2 antag = blocks the human prostaglandin E2 receptor EP2. C6 glioma cells expressing human EP2, cAMP TR-FRET; cells stimulated with saturating PGE2. inhibition, % at 25 µM. 0.52% of 260,000 active. AID 1422;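 active means percent inhibition above 40 after rounding to a whole number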;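 further: rat C6 glioma host cells with rolipram phosphodiesterase inhibitor present; the protocol text gives 20 µM as final concentration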
EP2 mod = modulators of human EP2 prostaglandin E2 receptor. P43116. EP2-expressing cells, cAMP HTRF FRET, PGE2 co-stimulation. induction, % at 25 µM. 0.83% of 260,000 active;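 active means compounds whose cAMP rise, as percent of the full-agonist control response, exceeds 60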;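 further: rat C6 glioma line stably carrying human EP2 under a CMV promoter; the protocol text gives 20 µM as final concentration; 100% = response of wells given 1 µM PGE2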
PG9 Ab binder = binds the HIV-1 gp120 antibody PG9; TR-FRET gp120-PG9 antibody binding; inhibition, % at 6.7 µM; 0.43% of 360,000 active; AID 624416; in the data active means inhibition above about 8.5%
* = called active by the depositor; x = no result shown. Compounds with a hit are over-represented: about 2.9% of the library has one in this group of screens.

SMILES	Rev-erbA mod	SKN-1 inh	RAM network inh	EP2 antag	EP2 mod	PG9 Ab binder
Cc1ccc(-c2nc(SCC(=O)Nc3cc(S(=O)(=O)N4CCCCC4)ccc3Cl)n[nH]2)cc1	0	8	9.5*	7	-9	0
N#Cc1ccc(NC(=O)CSc2nc(N)c(C#N)cc2C#N)cc1	x	x	x	43*	-5	x
CCOC(=O)c1cc(-c2ccccc2)sc1NC(=O)C(C)Sc1nnc(C)s1 (configuration not stated)	-1	4	11*	1	21	-1
Nc1nc2ccccc2cc1-c1cccs1	-1	-3	x	x	x	1
Cc1ccc(-n2nnnc2SCc2nnc(-c3ccccc3Br)o2)cc1	2	0	10*	17	-47	0
CCOC(=O)c1cc(C)sc1NC(=S)Nc1ccccc1	4	-3	6	9	65*	0
Cc1cc(N/N=C/c2ccccc2O)nc(-c2ccccc2O)n1	4	15	2	60*	-57	0
COc1ccccc1NC(=O)c1cc2c(n(-c3ccccc3)c1=O)CCCC2=O	x	x	x	11	-21	x
CCc1cccc(NC(=O)CCSCCC(=O)Nc2cccc(CC)c2)c1	-4	1	9.9*	15	2	-2
Nc1ncc(CN2CCN(CCOc3ccccc3F)CC2)cn1	x	x	x	6	-43	x
Cc1ccc(NC2=C(Cl)C(=O)OC2NC(=O)c2ccccc2)cc1 (configuration not stated)	-2	7	9.3*	3	17	-2
CCOc1ccccc1C=C1SC(=S)N(CC)C1=O	4	0	x	x	x	-1
N#Cc1c(-c2ccccc2)cc(C2CC2)nc1SCC(=O)O	-7	15	5	0	27	0
COCCn1c(SCc2ccc(C(=O)OC)o2)nc2cc(Cl)ccc2c1=O	-4	-3	9.4*	1	35	-1
Cc1ccccc1NC(=O)c1c(C)[nH]c(=S)c(C#N)c1-c1ccc(Cl)cc1	-6	2	x	6	19	1
O=C(CSc1nc(-c2cccs2)cc(C(F)(F)F)n1)NC1CCCCCC1	x	x	x	9	-62	x
CC(C)NC(=O)CN(C)S(=O)(=O)c1ccc(F)cc1	-1	36*	0	13	3	0
COc1cc(NC(=O)CSc2nnnn2C)cc(OC)c1	x	x	x	11	-24	x
O=C(c1ccncc1)N1CCCC(c2[nH]ncc2-c2ccncc2)C1 (configuration not stated)	x	x	x	x	8	x
CCCN1C(=O)/C(=C/c2ccc(N3CCCC3)c(C)c2)NC1=S	9	46*	5	0	-2	-3
CCc1nn(CC(=O)NCCCN(C)C)c(=O)c2cc3sccc3n12	x	x	x	x	-7	x
c1ccc(-c2cc(-c3nnc(-c4ccncc4)o3)c3ccccc3n2)cc1	x	x	x	8	80*	x
CCOc1ccc2nc(NCCCNS(=O)(=O)c3ccccc3)c(C#N)cc2c1	9	-4	9.7*	8	-16	1
Cc1ccc(-n2c(O)c(C=C3N=c4ccccc4=N3)sc2=S)cc1	x	x	x	11	-35	x
CCC1CCCCN1S(=O)(=O)c1ccc(S(=O)(=O)N2CCCC2)cc1 (configuration not stated)	x	x	x	23	-56	x
SMILES	Rev-erbA mod	SKN-1 inh	RAM network inh	EP2 antag	EP2 mod	PG9 Ab binder
Cc1cccc(Sc2nc(-c3ccccc3)ccc2C#N)c1	5	7	11*	1	49	0
Oc1ccc(/C=C/c2ccc3ccccc3n2)cc1	-1	25	1	10	-52	3
CC(=O)O[C@H]1CC[C@@]2(C)C(C[C@@H](OC(C)=O)[C@]3(C)C2CC[C@@]2(C)[C@H](c4ccoc4)OC(=O)[C@H]4O[C@]423)C1(C)C (some centres not stated)	x	x	x	9	25	x
COc1ccc(-c2nc3ccccc3n2Cc2ccc(C)cc2)cc1	0	12	-2	9	62*	-4
CN(Cc1ccccc1)C(=O)CCSc1nc(-c2ccc3c(c2)OCO3)cc(C(F)(F)F)n1	5	-31	9.9*	22	-57	0
Cc1cc2cc3c(cc2nc1SCC(=O)N1CCCCC1C)OCCO3 (configuration not stated)	x	x	x	16	-57	x
COC(=O)c1ccc(CC2(C)C(=O)Nc3ccc(-c4cccc(C(F)(F)F)c4)cc32)o1 (configuration not stated)	-1	39*	x	x	x	-2
CCN(CC)c1ccc(/C=C(/C#N)C(=O)NC(C)C)o1	19	12	1	4	-20	-17
CCC1C/C(=C\c2cc(OC)c(OC)cc2OC)C(=O)/C(=C/c2cc(OC)c(OC)cc2OC)C1 (configuration not stated)	x	2	x	x	x	x
COCCCN1C(=O)C(O)=C(C(C)=O)C1c1ccc(C(=O)OC)cc1 (configuration not stated)	x	x	x	10	0	x
CCCNC(=O)CN(C)S(=O)(=O)c1ccc(F)cc1	1	3	1	10	-5	1
CC1(Cc2ccc(OC(F)(F)F)cc2)C(=O)Nc2ccc(OC(F)(F)F)cc21 (configuration not stated)	9	38*	x	x	x	0
COc1ccc(CNC(=O)c2cccnc2Sc2ccc(C)c(C)c2)cc1	0	2	9.3*	6	1	1
Cc1cccc(NC(=S)N(CCCO)Cc2cc3c(C)ccc(C)c3[nH]c2=O)c1	x	x	x	16	-77	x
Nc1ccc2nc(-c3cccs3)[nH]c2c1	x	6	1	93*	4	-4
CC1=C(C)/C(=N\OS(=O)(=O)c2ccccc2)C=CC1=O	x	1	-2	89*	-80	x
Cc1ccc2nc(NC(=O)c3ccco3)sc2c1	-6	45*	0	18	-29	-2
CC(C)CC(=O)O/N=C1\C(=O)N(Cc2ccc(Cl)cc2)c2ccc([N+](=O)[O-])cc21	x	x	8.4*	4	35	x
COc1cc(/C=C\c2nc(O)c([N+](=O)[O-])c(=O)[nH]2)ccc1OCc1ccc(Cl)cc1	x	x	x	14	-62	x
O=C(O)C(c1ccccc1)N1C(=O)/C(=C/c2cccs2)SC1=S (configuration not stated)	2	0	x	13	19	-1
Cc1cc(/C=C\c2nc(O)c([N+](=O)[O-])c(=O)[nH]2)c(C)n1-c1ccccc1	-16	5	8.7*	-1	11	-1
COc1ccc(C(NC(=O)N(C(C)C)C(C)C)c2nccn2C)cc1 (configuration not stated)	x	x	x	x	2	x
CC(NS(=O)(=O)c1ccc(OCC(=O)N2CCOCC2)c(Cl)c1)c1ccccc1 (configuration not stated)	-3	38*	0	9	2	-1
C(=N\Nc1nc(-c2cccnc2)nc2ccccc12)/c1ccccc1	2	21	x	13	-2	0

High-throughput results as filed in PubChem BioAssay.
